Data taken from PubChem BioAssay AID1159580 (chemical genetic matrix, 2015).
Several values for one entry are separate records, joined by “and”; a condition that tells them apart may be missing. Equal entries are not always repeated. The whole screen tested about 5,500 compounds, of which about 2,000 (36%) were called active. Inconclusive results (about 18%) are left out. No stated cut-off is given here; in the data, active means normalized growth mostly below about 0.91 (no sharp cut-off); inconclusive means no clear call, values can overlap the other calls; inactive means mostly above about 0.92. Some of the results follow.

Assay: chemical genetic growth profiling, strain panel (AID 1159580);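 further: tested at 20 µM; growth read once vehicle control cultures reached saturation at 30 °C; 1 = growth at the plate median or of vehicle wells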
Conditions: S. cerevisiae deletion strains, growth OD

Measured: normalized growth

COc1cc2cc3c4cc(OC)c(OC)cc4cc[n+]3c(C)c2cc1OC
inactive: locus YAL021C, strain ccr4, stronger effect = lower value 1.05 | locus YAL026C, strain drs2, stronger effect = lower value 1.03 | locus YAL030W, strain snc1, stronger effect = lower value 1.01 | locus YBL061C, strain skt5, stronger effect = lower value 1.02 | locus YBR009C, strain hhf1, stronger effect = lower value 1.01 | locus YBR021W, strain FUR4, stronger effect = lower value 1 | locus YBR023C, strain chs3, stronger effect = lower value 1.01 | locus YBR171W, strain sec66, stronger effect = lower value 1.03 | locus YBR229C, strain ROT2, stronger effect = lower value 1.01 | locus YBR231C, strain swc5, stronger effect = lower value 1 | locus YBR279W, strain paf1, stronger effect = lower value 1.01 | locus YCL011C, strain gbp2, stronger effect = lower value 1.01 | locus YCL016C, strain dcc1, stronger effect = lower value 0.997 | locus YCL029C, strain bik1, stronger effect = lower value 1.01 | locus YCL061C, strain MRC1, stronger effect = lower value 1.01 | locus YCL069W, strain vba3, stronger effect = lower value 1.01 | locus YCR088W, strain abp1, stronger effect = lower value 1.01 | locus YDL005C, strain med2, stronger effect = lower value 1.02 | locus YDL035C, strain GPR1, stronger effect = lower value 0.998 | locus YDL040C, strain nat1, stronger effect = lower value 0.992 | locus YDL074C, strain BRE1, stronger effect = lower value 0.996 | locus YDL101C, strain DUN1, stronger effect = lower value 1.01 | locus YDL134C, strain PPH21, stronger effect = lower value 0.982 | locus YDL185W, strain tfp1, stronger effect = lower value 1.02 | locus YDL192W, strain arf1, stronger effect = lower value 1 | locus YDR001C, strain nth1, stronger effect = lower value 1.01 | locus YDR069C, strain doa4, stronger effect = lower value 1.02 | locus YDR101C, strain arx1, stronger effect = lower value 1.01 | locus YDR137W, strain rgp1, stronger effect = lower value 1.06 | locus YDR159W, strain sac3, stronger effect = lower value 1 | locus YDR162C, strain NBP2, stronger effect = lower value 0.999 | locus YDR195W, strain ref2 0.97 | locus YDR297W, strain sur2, stronger effect = lower value 1.01 | locus YDR318W, strain mcm21, stronger effect = lower value 0.987 | locus YDR334W, strain swr1, stronger effect = lower value 1.02 | locus YDR335W, strain msn5, stronger effect = lower value 1.01 | locus YDR388W, stronger effect = lower value 1 | locus YDR392W, strain spt3, stronger effect = lower value 0.848 | locus YDR502C, strain sam2, stronger effect = lower value 0.987 | locus YEL003W, strain gim4, stronger effect = lower value 1.01 | locus YEL037C, strain rad23, stronger effect = lower value 1.01 | locus YEL061C, strain CIN8 (second series), stronger effect = lower value 1.01 | locus YEL061C, strain CIN8, stronger effect = lower value 1.01 | locus YER015W, strain faa2, stronger effect = lower value 1.01 | locus YER016W, strain bim1, stronger effect = lower value 1 | locus YER110C, stronger effect = lower value 1.02 | locus YER111C, strain swi4, stronger effect = lower value 1.03 | locus YER155C, strain BEM2 (second series), stronger effect = lower value 0.97 | locus YER155C, strain BEM2, stronger effect = lower value 1.01 | locus YER167W, strain BCK2, stronger effect = lower value 1 | locus YFR010W, strain ubp6, stronger effect = lower value 1.03 | locus YGL078C, strain dbp3, stronger effect = lower value 0.997 | locus YGL086W, strain mad1, stronger effect = lower value 1.03 | locus YGL167C, strain pmr1, stronger effect = lower value 1.01 | locus YGL173C, strain kem1, stronger effect = lower value 1.03 | locus YGL227W, strain vid30, stronger effect = lower value 1.01 | locus YGL240W, strain doc1, stronger effect = lower value 0.999 | locus YGL248W, strain PDE1, stronger effect = lower value 0.997 | locus YGL253W, strain hxk2, stronger effect = lower value 1.03 | locus YGR135W, strain pre9, stronger effect = lower value 0.988 | locus YGR229C, strain SMI1, stronger effect = lower value 1.01 | locus YGR252W, strain gcn5, stronger effect = lower value 0.904 | locus YHR013C, strain ard1, stronger effect = lower value 1.01 | locus YHR027C, strain rpn1, stronger effect = lower value 1.04 | locus YHR030C, strain SLT2, stronger effect = lower value 1.01 and 0.988 | locus YHR079C, strain IRE1 (second series), stronger effect = lower value 1.02 | locus YHR079C, strain IRE1, stronger effect = lower value 1 | locus YHR094C, strain hxt1, stronger effect = lower value 1.01 | locus YHR129C, strain ARP1, stronger effect = lower value 1 | locus YHR142W, strain chs7, stronger effect = lower value 1.01 | locus YHR200W, strain rpn10, stronger effect = lower value 0.994 | locus YIL066C, strain RNR3, stronger effect = lower value 1.01 | locus YIL073C, strain SPO22, stronger effect = lower value 1.01 | locus YIL125W, strain kgd1, stronger effect = lower value 1.01 | locus YIR030C, strain dcg1, stronger effect = lower value 1 | locus YJL092W, strain hpr5, stronger effect = lower value 1.01 | locus YJL095W, strain BCK1 (second series), stronger effect = lower value 1.01 | locus YJL095W, strain BCK1, stronger effect = lower value 1.01 and 0.99 | locus YJL115W, strain asf1, stronger effect = lower value 1.01 | locus YJL129C, strain trk1, stronger effect = lower value 1.02 | locus YJL134W, strain LCB3, stronger effect = lower value 1.01 | locus YJL154C, strain vps35, stronger effect = lower value 1.01 | locus YJL164C, strain tpk1, stronger effect = lower value 0.984 | locus YJL166W, strain qcr8, stronger effect = lower value 1.02 | locus YJL168C, strain set2, stronger effect = lower value 1.01 | locus YJL187C, strain SWE1 (second series), stronger effect = lower value 0.991 | locus YJL187C, strain SWE1, stronger effect = lower value 1.01
